This passage reports outcome results from PubChem BioAssay (EPA / NIEHS).

Records with an inconclusive call do not appear. Active and inactive are the calls of the source. The calls were made as follows: active = hit-call score of the fitted dose curve at least 0.9, where 1 is the maximum; inconclusive = response in the unintended direction; inactive = score below 0.9.

Read-out in this assay: xenobiotic metabolism (CYP2C9), CYP2C9 (gene 1559)
Nature of the assay: CLD_CYP2C9_6hr: CellzDirect (CLD) Gene Expression Assay for xenobiotic metabolism (CYP2C9) at 6 hours (AID 2283664). As for the experimental part: CLD_6hr is a cell-based, multiplexed-readout assay that uses hepatocyte, a human liver primary cell, with measurements taken at 6 hours after chemical dosing in a 96-well plate.CLD_CYP2C9_6hr is one of 16 assay component(s) measured or calculated from the CLD_6hr assay. It is designed to make measurements of mRNA induction, a form of inducible reporter, as detected with chemiluminescence signals by Quantitative Nuclease Protection Assay (qNPA) technology.Data from the assay component CLD_CYP2C9_6hr was analyzed at the endpoint, CLD_CYP2C9_6hr, in the positive analysis fitting direction relative to DMSO as the negative control and baseline of activity. Using a type of inducible reporter, gain-of-signal activity can be used to understand changes in the reporter gene as they relate to the gene CYP2C9. Furthermore, this assay endpoint can be referred to as a primary readout. To generalize the intended target to other relatable targets, this assay endpoint is annotated to the cyp intended target family, where subfamily is xenobiotic metabolism.
Human hepatocyte cultures were treated daily for two consecutive days with fresh dosing solutions containing appropriate concentrations of the 320 ToxCast chemicals (chemical identities were blinded to CellzDirect and other ToxCast collaborators), vehicle control (0.2% DMSO), and positive control inducers as summarized in Table 1. Due to the large number of treatment groups and chemicals examined, the ToxCast chemicals were divided into two groups (spanning two independent cultures of hepatocytes from separate donor preparations (Hu778: ToxCast plates 1 and 2; Hu776: ToxCast plates 3 and 4). Each preparation of human hepatocyte cultures was treated with respective vehicle control, medium only control, set of six positive controls/reference chemicals for the five hepatic receptor pathways, and a subset of eight of the ToxCast chemicals (indoxacarb, pyrithiobac-sodium, norflurazon, cyhalofop-butyl, methomyl, thiram, acetochlor, and propiconazole). These replicate data, coupled with internal replicates designed within the blinded ToxCast chemical library, provided additional data to evaluate interindividual differences between hepatocyte preparations and their potential impact on chemical profiles.Cell morphology and integrity were evaluated using phase-contrast microscopy as an indicator of hepatocyte cell health (Tyson & Green, 1987). Cultures for each treatment group (i.e., media, vehicle [0.2% DMSO], positive control inducers [multiple concentrations], and the ToxCast chemicals [multiple concentrations]) were observed and cell morphology was assessed relative to vehicle control cultures at each harvest time point (0, 6, 24, or 48 h). […] Images were evaluated at the conclusion of the study to assess changes in cell integrity and account for the effects of chemical exposure on uncharacteristic changes in concentration-dependent gene expression profiles. The results from these determinations of apparent cytotoxicity were annotated (yes/no) alongside the corresponding qNPA data for reference.At the conclusion of each treatment period, hepatocyte cultures (96-well) were washed with 1 volume of HBSS, lysed by addition of 25 ul ArrayPlate lysis buffer (HTG, Tucson, AZ), and 70 ul/well of Denaturation Oil, denatured by incubation at 95C for 10 min, and frozen at approximately -70C until analysis by nuclease protection assay (qNPA) (Roberts et al., 2007). For qNPA analysis, cell lysates were thawed at 50C for approximately 30 min, qNPA probes were added, and samples were incubated at 95C for 10 min to begin the detection process by denaturing the target RNA, dissociating the duplexes and secondary structure hybridization. At the conclusion of the hybridization period, S1 nuclease reagent was added to each sample to digest all nonprotected nucleotides at 50C for 60-90 min. […]
On to `O=C(O)COc1ccc(Cl)cc1Cl`, for which the result was inactive. For `Cc1[nH]c(=O)n(C(C)(C)C)c(=O)c1Cl` the value was “inactive”.

`CNC(=O)CSP(=S)(OC)OC`: the compound was classed as inactive. As for `COc1cc(OC)nc(NC(=O)NS(=O)(=O)c2cc(NC=O)ccc2C(=O)N(C)C)n1`, the result was inactive. For `CCCN(CCOc1c(Cl)cc(Cl)cc1Cl)C(=O)n1ccnc1` the value was “inactive”; for `CCC(C)(NC(=O)c1cc(Cl)c(C)c(Cl)c1)C(=O)CCl` (centres undefined), “inactive”; for `COC(=O)c1ccccc1CS(=O)(=O)NC(=O)Nc1nc(OC)cc(OC)n1`, “inactive”. Take `Oc1cc(Cl)ccc1Oc1ccc(Cl)cc1Cl`: the compound was classed as inactive. As for `O=C(O)CCCOc1ccc(Cl)cc1Cl`, the entry is “inactive”; as for `OCCOc1ccccc1`, “inactive”.

In the case of `C[C@H]1[C@H](c2ccc(Cl)cc2)SC(=O)N1C(=O)NC1CCCCC1`, the call was inactive. As for `O=C(NC(=O)c1c(F)cccc1F)Nc1ccc(OC(F)(F)C(F)OC(F)(F)F)c(Cl)c1` (centres undefined), the entry is “inactive”. For the compound `O=[N+]([O-])/N=C1\NCCN1Cc1ccc(Cl)nc1`, the outcome was inactive. For `CNC(=O)Oc1ccccc1OC(C)C` the value was “inactive”. For `CCc1ccc(C(=O)NN(C(=O)c2cc(C)cc(C)c2)C(C)(C)C)cc1` the value was “inactive”; for `CC1(c2ccc(Oc3ccccc3)cc2)OC(=O)N(Nc2ccccc2)C1=O` (centres undefined), “inactive”. Regarding `COC(=O)c1ccccc1S(=O)(=O)NC(=O)N(C)c1nc(C)nc(OC)n1`, the result was inactive. In the case of `Cc1cc(C)nc(NC(=O)NS(=O)(=O)c2ccccc2C(=O)OC2COC2)n1`, the result was inactive.

Take `[2H]C1([2H])[n+]2ccccc2-c2cccc[n+]2C1([2H])[2H]`: the compound was called inactive.
